Consider 20 compounds from PubChem BioAssay (EPA / NIEHS).

A word on the AC50: it is the concentration giving half of the maximal activity seen.

“And” between values parts separate entries of the source, which are not always exact repeats. Equal values may be shown once. Where a structure was tested more than once in an assay, its records may differ in their call. The source made the active and inactive calls. How the source made its calls: active means hit-call score of the fitted dose curve at least 0.9, where 1 is the maximum; inactive means score below 0.9.

This experiment can be described thus: CCTE_Shafer_MEA_dev_correlation_coefficient_mean: CCTE's Neural Network Formation Assay for Mean Correlation Coefficient, Shafer Lab (AID 2284093).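 On AC50: well mean pairwise spike train correlation integrated as AUC over recording days 5 to 12.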 How it is done: CCTE_Shafer_MEA_dev assay is conducted using Axion Biosystems 48 well microelectrode array (MEA) plates and Maestro recording system. Each well of the MEA plate contains a grid of 16 microelectrodes embedded in the culture surface. Electrically active cells, such as neurons, can be cultured over the electrodes, and electrical activity in these cells can be recorded extracellularly. The spontaneous firing of neurons is captured from each electrode on a microsecond timescale providing both temporally and spatially precise data. […] The CCTE_Shafer_MEA_dev assay uses primary cultures of rat cortical neurons. Recordings are made on days post-plating 5, 7, 9 and 12. As these cultures mature over time, neural networks develop functional activity and form cohesive networks in which electrical activity can be highly coordinated. CCTE_Shafer_MEA_dev_correlation_coefficient_mean is 1 of 19 assay components of the CCTE_Shafer_MEA_dev assay. It measures the correlation coefficent of spikes (action potential firings) between every pair of electrodes in a well during a recording in a microelectrode array (MEA) using Axion Biosystems Maestro 768 channel amplifier with the AxIS adaptive spike detector. The pairwise correlations are averaged across active electrodes to report a well-mean value. To collapse across multiple recordings made on days post-plating 5, 7, 9 and 12, the trapezoidal area-under-the-curve of the component is calculated.Data from the assay component CCTE_Shafer_MEA_dev_correlation_coefficient_mean was analyzed into 1 assay endpoint. This assay endpoint, CCTE_Shafer_MEA_dev_correlation_coefficient_mean, was analyzed in the negative analysis fitting direction relative to DMSO as the negative control and baseline of activity. Using a type of functional reporter, gain or loss-of-signal activity can be used to understand electrical activity.
On the day prior to culture, each well was coated thoroughly with 150 uL of 0.05% polyethyleneimine (PEI, Sigma Cat P3143) in 50 mM HEPES (Sigma Cat H7523) at a pH of 8. The plate was incubated at 37C for one hour. PEI was rinsed out with 500 uL of sterile water three times. Plates were stored at 4C until the day of culture. This culture was plated at a seeding density of 1.5 x 10^5 cells/well on a 48-well MEA plate, prepared as described above. Cells were administered via a 25 uL media/laminin ([…]; Sigma Cat L2020-1MG) drop directly onto the microelectrode array, as adding the cells with the laminin results in better attachment than pre-coating with laminin. After 2 hours, an additional 475 uL of cortical media was added and the cells returned to the incubator. Exposure starts at day 0 of plating and is continued over twelve days of network development until the experiment is terminated. Cells are fed with fresh medium on DIV 5 and 9, following the recordings on those days. The entire volume of media in the well is exchanged and any vehicle or compound treatment is renewed. Complete details are found in OP-NHEERL/ISTD/SBB/TJS/2015-03-r0 (available on request, email shafer.tim@epa.gov). Measurement of the electrical activity is non-invasive, and recordings can be made from the same plate over multiple different days of the culture. In cortical neurons, this allows for the measurement of extracellular action potentials over the period during which networks form in the MEA plate.
For the compound `ClC1=C(Cl)C2(Cl)C3C(Cl)C=CC3C1(Cl)C2(Cl)Cl` (stereo unspecified), the AC50 is 1.97 µM (active). On the same count and under the same terms, to `COC(=O)Nc1nc2ccccc2[nH]1` belongs 5.11 µM (active). For the compound `[O-][Cl+]O`, the call was inactive. Turning to `Clc1ccc(C(c2ccc(Cl)cc2)C(Cl)Cl)cc1`, the AC50 is 3.89 µM (active). As for `CC(C)(C)C(O)(CCc1ccc(Cl)cc1)Cn1cncn1` (stereo unspecified), the half-maximal activity concentration (AC50) is 15 µM (active). On the same count and under the same terms, the same measure for `Clc1ccc(C(c2ccc(Cl)cc2)C(Cl)(Cl)Cl)cc1`: 3 µM (active) and 4.07 µM (active); for `ClC1=C(Cl)[C@]2(Cl)[C@H]3[C@H]([C@@H]4C=C[C@H]3C4)[C@@]1(Cl)C2(Cl)Cl`: 1.99 µM (active). For the compound `CCCCOC(=O)c1ccccc1C(=O)OCc1ccccc1`, the call was inactive. The same measure, in the same setting: to `Nc1cc(Cl)cc(C(=O)O)c1Cl` belongs “inactive”. As to `CC(C)COC(=O)c1ccccc1C(=O)OCC(C)C`, the AC50 is 13.9 µM (active). As for `CNC(=O)Oc1cccc2c1OC(C)(C)C2`, the result was inactive. In the case of `CCC[CH2][Sn]([Cl])([CH2]CCC)[CH2]CCC`, the AC50 was 0.0772 µM (active).

As for `[Cl-].[Cl-].[Hg+2]`, the AC50 is 0.66 µM (active).

For the compound `O=P(OCCCl)(OCCCl)OCCCl`, the compound was classed as inactive.

In the case of `COP(=S)(OC)SCN1C(=O)c2ccccc2C1=O`, the compound was classed as inactive and the AC50 is 19 µM (active). As to `OCCOCCO`, the outcome was inactive. On to `CCNS(=O)(=O)C(F)(F)C(F)(F)C(F)(F)C(F)(F)C(F)(F)C(F)(F)C(F)(F)C(F)(F)F`, for which the AC50 was 2.98 µM (active) and 4.98 µM (active). On to `CN(C)[C@@H]1C(=O)C(C(N)=O)=C(O)[C@@]2(O)C(=O)C3=C(O)c4c(O)cccc4[C@@](C)(O)[C@H]3C[C@@H]12`, for which the call was inactive. `CC(C)(O)c1cnn2c(-c3ccc(F)c(-c4c(F)cccc4C#N)c3)cnc2n1`: the call was inactive. Take `C1=Cc2cccc3cccc1c23`: the outcome was inactive.
